An excerpt weighted towards active compounds, which were near 19% of everything screened.
KB-V1 MDR tox: kills drug-selected multidrug resistant KB-V1 cells. AID 1347076. KB-V1 MDR cells viability, CellTiter-Glo, 72 h. hit rate 3.4% among 400,000. Potency, µM (top dose mostly 46.1 µM), actives largely listed as cytotoxic; also: nearly all actives have a fitted effect of over 60% in size
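KB-V1, DMEM (no phenol red) + 10% FBS; cpd pin-transferred, titration series; 72 h, 37 degrees C; CellTiter-Glo, luminescence. Data normalized, curve-fit.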
HT1080 IDH1KD tx: toxicity to HT-1080 IDH1 knockdown cells (counter line); HT-1080 IDH1 knockdown viability, ATP luminescence, 48 h; Potency, µM (top dose mostly 46.1 µM), for the others: at the highest dose activity, negative = toxicity, hits mostly cytotoxic; hit rate 2% among 360,000;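 also: 0% = DMSO wells and -100% = cell-free medium wells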
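% activity derives from luminescence (CellTiter-Glo), normalised to DMSO and no-cell wells. HT-1080-IDH1KD cells, 750/well, had 48 h compound exposure at 37 °C.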
DT40 TDP1 no CPT: qHTS for Inhibitors of human tyrosyl-DNA phosphodiesterase 1 (TDP1): qHTS in cells in absence of CPT; DT40 Tdp1-/- hTDP1 cells, no CPT, ATP luminescence, 48 h; Potency, µM (highest dose often 46.2 µM), without a hit: at the highest dose activity change, negative = growth inhibition, hits mostly inhibitors; hit rate 15% among 420,000; also: nearly all actives have a fitted effect of over 55% in size
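A cellular qHTS used chicken DT40 cells lacking endogenous Tdp1 but carrying stably transfected human TDP1. Compounds were applied without camptothecin, and cell growth kinetics were judged by ATP-dependent luminescence after ≥48 hr.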
TDP1 cell CPT: DT40-hTDP1 cell growth loss with CPT; chicken DT40 Tdp1-/-;hTDP1 cells + 20 nM CPT, ATP luminescence, 48 h; Potency, µM (series often up to 46.2 µM), for inactives: at the highest dose activity change, negative = growth inhibition, actives largely listed as inhibitors; hit rate 12% among 420,000; also: nearly all actives have a fitted effect of over 55% in size
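Chicken DT40 Tdp1-/- cells complemented with human TDP1, 400 cells/well, exposed to compounds plus 20 nM camptothecin for at least 48 h at 37 C; viability read as ATP content by CellTiter-Glo luminescence.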
KB-3-1 tox: KB-3-1 parental cell cytotoxicity. KB-3-1 viability, CellTiter-Glo ATP luminescence, 72 h. AID 1347075. hit rate 1.4% among 400,000. Potency, µM (doses to about 46.1 µM), hits mostly cytotoxic; also: nearly all actives have a fitted effect of over 60% in size
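Parental KB-3-1 adenocarcinoma cells in phenol-red-free DMEM with 10% FBS were pin-treated with compounds at several concentrations, incubated 72 h at 37 °C, and viability read by CellTiter-Glo luminescence; concentration-effect curves were fitted after normalization.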
HT1080-NT tox: kills 2HG-producing HT-1080-NT fibrosarcoma cells; AID 686970; Potency, µM (series often up to 46.1 µM), inactives show top-dose activity, negative = less viability, usual class: cytotoxic; HT-1080-NT fibrosarcoma viability, CellTiter-Glo ATP luminescence, 48 h; hit rate 1.6% among 360,000;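 also: NT is the 2HG producing partner of a matched IDH1 knockdown line; 0% = DMSO-treated cells and -100% = media-only wells without cells; nearly all actives have a fitted effect of over 55% in size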
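Luminescent CellTiter-Glo readout after 48 hours of compound exposure at 37 degrees C defined viability of HT-1080-NT cells. Activity was normalized to DMSO wells and cell-free media wells; concentration-response curves were fitted and assigned curve classes.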
* marks the source's active call; other numbers are inactive results. Calls follow the shape of the dose curve; as a rule, active = well fitted curve in the direction sought with a large enough effect; inconclusive = small, poorly fitted or top-dose-only effect, or another doubt; inactive = no such curve, though single readings can be large; an effect the other way counts as inactive or inconclusive. Unless noted, % is scaled to controls: 0 for no effect and ±100 for the full control effect; potency is read from the fitted curve at half-maximal effect.

What do the screens show for `O=[N+]([O-])c1ccc2c([N+](=O)[O-])ccc3c2c1CC3`?
KB-V1 MDR tox: inconclusive; HT1080 IDH1KD tx: -4%; DT40 TDP1 no CPT: 18µM*; TDP1 cell CPT: 18µM*; KB-3-1 tox: inactive; HT1080-NT tox: -5%

Results for COc1cccc(Nc2nnc(SCc3nc4ccccc4s3)s2)c1 ?
KB-V1 MDR tox: inconclusive; HT1080 IDH1KD tx: -3%; DT40 TDP1 no CPT: inconclusive; TDP1 cell CPT: inconclusive; KB-3-1 tox: inactive; HT1080-NT tox: -13%

What do the screens show for `COc1ncnc2c1ncn2CCCN1CCN(Cc2cccc3ccccc23)CC1`?
KB-V1 MDR tox: inconclusive; HT1080 IDH1KD tx: -7%; DT40 TDP1 no CPT: 23µM*; TDP1 cell CPT: inconclusive; KB-3-1 tox: inactive; HT1080-NT tox: 0%

What do the screens show for `O=C(N/N=C1/C(=O)c2cccc3cccc1c23)c1ccc(Cl)cc1`?
KB-V1 MDR tox: inconclusive; HT1080 IDH1KD tx: -2%; DT40 TDP1 no CPT: 4.6µM*; TDP1 cell CPT: 4.1µM*; KB-3-1 tox: inconclusive; HT1080-NT tox: 6%

Results for COc1ccc(CCN2CC(C(=O)OCC(=O)NC(C)c3cccc(Cl)c3)CC2=O)cc1OC (stereo not given) ?
KB-V1 MDR tox: inactive; HT1080 IDH1KD tx: 15%; DT40 TDP1 no CPT: -12%; TDP1 cell CPT: -14%; KB-3-1 tox: inactive; HT1080-NT tox: 6%

How did CCOC(=O)c1ccc(-c2c(-c3ccc(OC)cc3)oc(=O)c3cc(OC)c(OC)cc23)cc1F do in these assays?
KB-V1 MDR tox: inactive; HT1080 IDH1KD tx: 11%; DT40 TDP1 no CPT: 10µM*; TDP1 cell CPT: 21µM*; KB-3-1 tox: inactive; HT1080-NT tox: 10%

Results for CCC(=O)N(C)C[C@@H]1Oc2ncc(Br)cc2C(=O)N([C@H](C)CO)C[C@H]1C ?
KB-V1 MDR tox: inactive; HT1080 IDH1KD tx: 2%; DT40 TDP1 no CPT: -11%; TDP1 cell CPT: -3%; KB-3-1 tox: inactive; HT1080-NT tox: -5%

How did COc1cccc(-c2nc(CS(=O)(=O)CC(=O)Nc3cc(OC)ccc3OC)c(C)o2)c1 do in these assays?
KB-V1 MDR tox: inactive; HT1080 IDH1KD tx: 0%; DT40 TDP1 no CPT: 5.8µM*; TDP1 cell CPT: inconclusive; KB-3-1 tox: inactive; HT1080-NT tox: 2%

Results for COc1cc(/C=C2\CCc3ccccc3C2=O)cc(OC)c1OC ?
KB-V1 MDR tox: inconclusive; HT1080 IDH1KD tx: inconclusive; DT40 TDP1 no CPT: 16µM*; TDP1 cell CPT: 18µM*; KB-3-1 tox: inconclusive; HT1080-NT tox: -13%

What do the screens show for `CCOc1ccc(/C(C)=N\NC(=O)Cc2ccccc2)cc1`?
KB-V1 MDR tox: inactive; HT1080 IDH1KD tx: -1%; DT40 TDP1 no CPT: 0%; TDP1 cell CPT: 1%; KB-3-1 tox: inactive; HT1080-NT tox: -2%

Results for CCCCC(=O)NC(=S)Nc1cccc(Cl)c1N1CCCCC1 ?
KB-V1 MDR tox: 21µM*; HT1080 IDH1KD tx: -16%; DT40 TDP1 no CPT: inconclusive; TDP1 cell CPT: inconclusive; KB-3-1 tox: inactive; HT1080-NT tox: 0%

What do the screens show for `CCn1cc(C(=O)NCc2ccc(Cl)cc2)c(=O)c2cc(S(=O)(=O)N3CCc4ccccc4C3)ccc21`?
KB-V1 MDR tox: inactive; DT40 TDP1 no CPT: inconclusive; TDP1 cell CPT: -16%; KB-3-1 tox: inactive

Results for COc1cccc(NC(=O)CCc2nnc3ccc(N4CCN(c5cccc(OC)c5)CC4)nn23)c1 ?
KB-V1 MDR tox: inconclusive; HT1080 IDH1KD tx: 13%; DT40 TDP1 no CPT: inconclusive; TDP1 cell CPT: inconclusive; KB-3-1 tox: inactive; HT1080-NT tox: 2%

How did O=C(CSc1nnc(CCc2ccccc2)n1-c1ccc(Cl)cc1)NCc1ccccc1 do in these assays?
KB-V1 MDR tox: inconclusive; HT1080 IDH1KD tx: -4%; DT40 TDP1 no CPT: 16µM*; TDP1 cell CPT: 16µM*; KB-3-1 tox: inactive; HT1080-NT tox: -1%

What do the screens show for `CC1CCC(NC(=O)c2ccc(NC3=NC4CS(=O)(=O)CC4S3)cc2)CC1` (stereo not given)?
KB-V1 MDR tox: inactive; HT1080 IDH1KD tx: 4%; DT40 TDP1 no CPT: 4%; TDP1 cell CPT: 2%; KB-3-1 tox: inactive; HT1080-NT tox: 8%

Compound activity deposited in PubChem by National Center for Advancing Translational Sciences (NCATS).
